Hits are enriched below; roughly 3.9% of the tested compounds scored in any of these assays.
VDR inhibitor: vitamin D3 receptor (human) inhibition | P11473 | VDR-SRC2-3 peptide fluorescence polarization, 2 h | Potency, µM, usual class: inhibitors | 400,000 compounds, 0.93% hits | AID 504847
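Fluorescence polarization assay of small-molecule disruption of VDR binding to coregulator peptide SRC2-3. Compounds and controls pin-transferred, then read after 2 h incubation at ambient room temperature.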
BRCA1 expr up: BRCA1 expression activation; AID 624202; Potency, µM (doses to about 46.1 µM), actives largely listed as activators; 380,000 compounds, 1.1% hits; MCF7-BRCA1-FFLuc reporter, luminescence, 48 h; response scale: scaled: vehicle 0%, 10 µM genistein 100%; further: nearly all actives have a fitted effect of over 80% in size
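Reporter cells (MCF7, BRCA1 promoter-firefly luciferase) received library compounds across a concentration series for 48 h. End-point luminescence was measured and concentration-effect curves derived after normalization.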
PLK1 PBD block: inhibitors of human PLK1 polo-box domain binding; P53350; Plk1 PBD binding of FITC phosphopeptide, fluorescence polarization; Potency, µM, usual class: inhibitors; 360,000 compounds, 2.8% hits; AID 720504; further: series mostly up to about 57 µM; nearly all actives have a fitted effect of over 65% in size
Target sequence (P53350 whole entry, looked up, the tested form may be a part): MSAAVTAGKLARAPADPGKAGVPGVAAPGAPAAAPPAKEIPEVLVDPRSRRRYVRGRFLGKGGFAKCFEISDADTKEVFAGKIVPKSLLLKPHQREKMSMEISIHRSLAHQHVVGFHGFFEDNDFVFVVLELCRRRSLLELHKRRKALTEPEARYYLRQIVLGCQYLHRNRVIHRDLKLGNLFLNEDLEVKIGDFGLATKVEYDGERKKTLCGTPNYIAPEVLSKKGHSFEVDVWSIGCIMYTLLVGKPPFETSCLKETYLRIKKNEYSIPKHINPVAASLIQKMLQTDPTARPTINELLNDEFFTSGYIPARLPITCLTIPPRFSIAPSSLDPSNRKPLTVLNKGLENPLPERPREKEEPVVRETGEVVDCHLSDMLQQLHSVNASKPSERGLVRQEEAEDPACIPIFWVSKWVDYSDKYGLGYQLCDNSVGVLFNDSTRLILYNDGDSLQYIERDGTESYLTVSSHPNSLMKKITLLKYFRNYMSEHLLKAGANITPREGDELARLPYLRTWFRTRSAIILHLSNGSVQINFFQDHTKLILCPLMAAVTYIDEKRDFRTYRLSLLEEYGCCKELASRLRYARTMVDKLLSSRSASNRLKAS
Tb PFK inh: inhibitors of T. brucei phosphofructokinase | O15648 | T. brucei PFK, ADP-Glo luminescence | Potency, µM (series often up to 57.5 µM), actives largely listed as inhibitors | 330,000 compounds, 0.17% hits | AID 485367; further: nearly all actives have a fitted effect of over 60% in size
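Luminescent ADP detection (ADP-Glo, two-step: ATP depletion then ADP-to-ATP conversion for luciferase) reported PFK activity after 45 min room-temperature reaction of 1.25 nM enzyme with 0.5 mM F6P and 0.1 mM ATP at pH 8.0.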
Numbers stand for hits; i = inactive; ? = inconclusive; nt = not tested or not shown. The call rests on the fitted dose curve; in most records, active means well fitted curve in the direction sought with a large enough effect; inconclusive means small, poorly fitted or top-dose-only effect, or another doubt; inactive means no such curve, though single readings can be large; an effect the other way counts as inactive or inconclusive.

SMILES | VDR inhibitor | BRCA1 expr up | PLK1 PBD block | Tb PFK inh
CC(OC(=O)c1ccccc1O)C(=O)Nc1ccc(Cl)cn1 (stereo not given) | ? | i | 18.9µM | i
COc1ccc(C2C(C(=O)Nc3cc(C)on3)c3ccccc3C(=O)N2C)cc1 (stereo not given) | i | i | 23.8µM | i
CCc1ccccc1NC(=O)CC1NCCNC1=O (stereo not given) | i | nt | nt | nt
O=C(O)COc1ccc(Br)cc1/C=C1/SC(=O)N(CC(=O)N2CCCC2)C1=O | ? | i | i | i
O=C1CSC(c2ccc(Cl)cc2)N1C1CCCCC1 (stereo not given) | i | i | i | nt
CCOC(=O)c1ccc(NC(=O)c2csnn2)cc1 | i | nt | nt | nt
N#Cc1c(-c2ccc(Cl)cc2)ccnc1N1CCOCC1 | i | ? | i | i
CC(=C\c1ccccc1)/C=C1/SC(=S)N(CCC(=O)O)C1=O | i | i | i | i
CNc1sc(C(=O)c2cccs2)c(N)c1-c1nc2ccccc2s1 | i | i | i | i
CN(C)CCCNC(=O)c1ccc(-c2cc3nc(NCc4cccnc4)n(C)c(=O)c3s2)cc1 | nt | i | i | nt
Clc1cccc(C2Nc3cccc4cccc(c34)N2)c1 | i | i | ? | i
O=C1C=CC(=O)c2c(O)c(Cl)c(Cl)c(O)c21 | 4.5µM | nt | nt | nt
OCCCNC(=S)Nc1ccc(Br)cc1Cl | i | ? | i | i
COc1ccc(CNC(=O)Nc2ccccc2)cc1 | ? | ? | 12µM | i
CSc1ccc(/C=C2\C=Cc3ccccc32)cc1 | nt | i | nt | nt
CSCCC(NC(=O)c1ccccc1)C(=O)OCC(=O)Nc1ccc(C)c(Cl)c1 (stereo not given) | ? | i | 21.2µM | i
O=C(N/N=C/c1cn(Cc2cccc(F)c2)c2ccccc12)c1cc(O)cc(O)c1 | i | i | 19µM | ?
CC(C)Cc1ccc(/C=C/C(=O)N2CCCCC2)cc1 | i | 13µM | i | i
COc1ccccc1/C=C1\C(=O)Nc2ccccc21 | i | i | i | i
O=C1N=c2ccc([N+](=O)[O-])cc2=C1c1sc(=O)[nH]c1O | ? | i | 3.36µM | i
CC(=O)c1cccc(NC(=O)Nc2sc3nc4n(c(=O)c3c2C)CCC(C)CC4)c1 (stereo not given) | i | nt | nt | nt
O=C(CCN1CCOCC1)c1ccc2c(c1)OCCO2 | 56.2µM | i | ? | i
NC(=O)c1ccc(-n2nnnc2SCC(=O)Nc2ccc(N3CCOCC3)c(Cl)c2)cc1 | i | i | 24µM | i
CN(C)c1ccc(-c2ccc3ncnc(N(C)C)c3c2)cc1 | i | nt | nt | nt
CCC(C)c1ccc(NC(=O)c2cccnc2)cc1 (stereo not given) | i | 3.5µM | i | i
SMILES | VDR inhibitor | BRCA1 expr up | PLK1 PBD block | Tb PFK inh
Cc1ccnc(NC(=O)CCNC(=O)c2ccc(Cl)cc2)c1 | i | 12.6µM | i | i
COc1ccc2c(c1)Cc1sc(NC(=O)c3ccccc3C)nc1-2 | 25µM | nt | nt | nt
CC(=O)Nc1cccc(/C(C)=N\NC(=O)c2ccc(Cn3nc([N+](=O)[O-])c(Cl)c3C)o2)c1 | ? | i | 21.2µM | i
COC(=O)C[C@H]1c2ccccc2S(=O)(=O)N1Cc1ccc(OC)cc1 | i | i | i | nt
Cc1ccsc1C(=O)N1CCN(c2ncc(C(F)(F)F)cc2Cl)CC1 | i | i | i | nt
O=C(CC(C(=O)O)c1cccc(Cl)c1)c1ccccc1 (stereo not given) | i | i | i | i
CCCNC(=O)C1CCC(Cn2c(=O)c3sccc3n(Cc3cccc(OC)c3)c2=O)CC1 (stereo not given) | i | nt | nt | nt
CC1=NOC(=O)/C1=C/c1ccc2c(c1)OCO2 | 32µM | i | ? | i
CC(C)(C)Nc1nc(Cl)nc(Nc2ccccc2)n1 | i | 11.2µM | i | i
Cc1cc(C)n2c(SCC(=O)N(CCC#N)c3ccc4c(c3)OCCO4)nnc2n1 | nt | i | ? | nt
CCN1CCN(C(c2cccc(OC)c2OC)c2nnnn2Cc2ccco2)CC1 (stereo not given) | i | i | 27µM | i
COC(=O)c1sc(N2C(=O)C(O)=C(C(=O)c3ccc(C)o3)C2c2cccs2)nc1C (stereo not given) | i | i | 27µM | i
CC(c1ccccc1)N1C(=O)/C(=C/c2ccncc2)SC1=S (stereo not given) | 45µM | i | i | i
COc1ccc(-c2nc3cnc(N(C)C)nc3n(C[C@H]3CCCO3)c2=O)cc1 | i | nt | nt | nt
COc1cccc(NC(=O)c2sc3ncn(CC(=O)N4CCN(c5ccccn5)CC4)c(=O)c3c2C)c1 | 25.1µM | i | 13.4µM | i
CC(C(=O)OCC(=O)NC1CCCCC1)N1C(=O)c2ccccc2C1=O (stereo not given) | i | i | i | i
CCCN(C(=O)c1cc2c(s1)-c1c(C)cccc1OC2)c1ccc(OCC)cc1 | i | nt | nt | nt
O=C(Nc1cccc(Cl)c1)c1csc([C@@H]2O[C@H](CO)[C@H](O)[C@H](O)[C@H]2O)n1 | nt | i | i | nt
O=C(CCS(=O)(=O)c1cc(Br)cc2c1N(C(=O)C1CC1)CC2)N1CCN(c2ccccc2)CC1 | i | nt | nt | nt
COc1ccc(C(c2nnnn2CC2CCCO2)N2CCN(c3ccc(F)cc3)CC2)cc1 (stereo not given) | i | i | 24µM | i
O=C(OCCN1CCOCC1)c1ccccc1 | i | i | 23.8µM | i
COC(=O)c1ccc(COC(=O)CCC(=O)c2cccs2)cc1 | i | 10µM | i | i
CNc1cccc(-c2cccc(O)c2)n1 | nt | 10µM | i | nt
C=CCNC(=O)C(=O)NCC(c1ccc2c(c1)OCO2)N1CCN(c2ccc(F)cc2)CC1 (stereo not given) | ? | i | 23.8µM | i
Cn1c(C(=O)NCCC2=CCCCC2)cc2c(=O)n3ccccc3nc21 | i | 11µM | i | i
SMILES | VDR inhibitor | BRCA1 expr up | PLK1 PBD block | Tb PFK inh
CC1Oc2ccccc2C=C1/C=N/NC(=O)c1ccccc1 (stereo not given) | i | 3.2µM | i | i
CN(C(=O)CN1CCN(c2cc(-c3ccc(-c4ccccc4)cc3)ncn2)CC1)c1ccccc1 | nt | i | i | nt
CCOC(=O)c1ccc(NC(=O)C23CCC(C)(C(=O)O2)C3(C)C)cc1 (stereo not given) | i | 10µM | i | i
NS(=O)(=O)c1ccc(NC(=S)NCCc2ccccc2)cc1 | i | i | 6.7µM | ?
CCOC(=O)C(=O)Nc1cc([N+](=O)[O-])ccc1C | i | i | i | i
Cc1ccc(S(=O)(=O)n2nc(C)c(S(=O)(=O)N3CCC(C)CC3)c2C)cc1 | i | i | nt | nt
O=C1/C(=C\c2ccc3c(c2)OCO3)CCC/C1=C/c1ccc2c(c1)OCO2 | i | i | i | i
COC(=O)CSc1nnc(-c2ccccc2OC)n1-c1ccc(C)cc1 | i | i | 26.7µM | i
O=c1[nH]c(=S)c2n[nH]nc2[nH]1 | nt | i | nt | nt
NC(=O)c1c(NC(=S)Nc2ccccc2)sc2c1CCCC2 | ? | i | 6.7µM | i

Screening data as filed in PubChem.
